Compounds with a hit are over-represented: about 21% of the library has one in this group of screens.
DT40 TDP1 CPT: DT40-hTDP1 cell growth loss with CPT; chicken DT40 Tdp1-/-;hTDP1 cells + 20 nM CPT, ATP luminescence, 48 h; Potency, µM (series often up to 46.2 µM), inactives show at the top dose activity change, negative = growth inhibition, most hits filed as inhibitors; 420,000 compounds, 12% hits; note: potency is the fitted concentration of half-maximal effect; nearly all actives have a fitted effect of over 55% in size
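Cell growth measured by CellTiter-Glo luminescence after a minimum 48 h, 37 C compound exposure with 20 nM CPT in Tdp1-knockout DT40 cells stably expressing hTDP1, seeded 400/well; qHTS titration format.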
DT40 TDP1 no CPT: qHTS for Inhibitors of human tyrosyl-DNA phosphodiesterase 1 (TDP1): qHTS in cells in absence of CPT. Potency, µM (top dose mostly 46.2 µM), for the others: at the top dose activity change, negative = growth inhibition, hits mostly inhibitors. DT40 Tdp1-/- hTDP1 cells, no CPT, ATP luminescence, 48 h. 420,000 compounds, 15% hits. AID 686978, 2013; note: potency is the fitted concentration of half-maximal effect; nearly all actives have a fitted effect of over 55% in size
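Camptothecin absent (DMSO only). Human TDP1-complemented DT40 knockout cells, 400 cells/well, 37 °C for minimum 48 hr; ATP measured via CellTiter-Glo, 30 min dark incubation, luminescence.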
Gal4-VP16 FLuc: inhibits Gal4-VP16 luciferase reporter, ROR gamma counter-screen; Drosophila S2 Gal4-VP16 UAS-luciferase, luminescence, 20 h; Potency, µM (series often up to 53.6 µM), for the others: top-dose activity, negative = inhibition, hits mostly inhibitors; 310,000 compounds, 3.5% hits;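 note: Gal4-VP16 expression switched on by copper sulfate through the metallothionein promoter; potency is the fitted concentration of half-maximal effect; nearly all actives have a fitted effect of over 50% in size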
IL1B secr inh: inhibitors of inflammasome signaling (IL-1 beta secretion); THP-1 LPS/ATP IL-1B secretion, AlphaLISA, 16 h; stronger effect = lower value; activity change, % at 57.5 µM; 360,000 compounds, 4.7% hits; AID 743279; in the data active = activity change below about -50%; inconclusive = mostly about -30% to -49%
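Secreted IL-1B measured by AlphaLISA bead assay after 16 h compound exposure of THP-1 cells; compounds (final up to 57.5 uM) added 1 h before LPS (250 ng/mL) and ATP (1.25 mM) stimulation; lower signal means less secretion.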
ELG1 repair inh: inhibitors of ELG1-dependent DNA repair in HEK293T cells | HEK293T ELG1-luciferase reporter, luminescence, 16 h; DNA damage induced by 5-fluorouridine | Potency, µM (doses to about 46.1 µM), inactives show at the top dose activity change, negative = inhibition, actives largely listed as inhibitors | 330,000 compounds, 2.3% hits | AID 504467; note: potency is the fitted concentration of half-maximal effect; nearly all actives have a fitted effect of over 55% in size
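Luminescence from the luciferase reporter, measured 30 min after ONE-Glo reagent at room temperature, was the read-out. Beforehand, 2,000 cells per well were exposed for 16 hr at 37 °C to 5-fluorouridine together with compound or vehicle.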
RORg inh: blocks mouse ROR gamma transcriptional activity | Drosophila S2 Gal4-RORgamma UAS-luciferase reporter, 20 h | Potency, µM (highest dose often 53.6 µM), without a hit: top-dose activity change, negative = inhibition, usual class: inhibitors | 310,000 compounds, 5.4% hits | AID 2551 | P51450; note: potency is the fitted concentration of half-maximal effect; nearly all actives have a fitted effect of over 60% in size
Target sequence (P51450 whole entry, looked up, the tested form may be a part): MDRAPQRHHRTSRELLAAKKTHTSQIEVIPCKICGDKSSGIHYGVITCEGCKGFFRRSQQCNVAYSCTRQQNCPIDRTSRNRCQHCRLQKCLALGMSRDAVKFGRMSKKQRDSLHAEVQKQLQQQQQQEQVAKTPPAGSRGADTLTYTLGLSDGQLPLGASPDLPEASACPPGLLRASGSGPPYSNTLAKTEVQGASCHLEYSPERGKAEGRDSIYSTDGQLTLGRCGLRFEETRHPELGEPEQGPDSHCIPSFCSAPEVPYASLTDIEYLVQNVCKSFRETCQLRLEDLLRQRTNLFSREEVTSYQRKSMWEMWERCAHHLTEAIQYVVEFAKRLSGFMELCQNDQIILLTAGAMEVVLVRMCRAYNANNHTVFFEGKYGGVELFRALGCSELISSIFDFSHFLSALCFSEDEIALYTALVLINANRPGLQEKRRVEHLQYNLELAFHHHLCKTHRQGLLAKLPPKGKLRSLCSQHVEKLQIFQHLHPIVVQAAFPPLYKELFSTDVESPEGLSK
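Drosophila Schneider cells stably carrying a metallothionein-driven Gal4 DBD–ROR gamma fusion and a UAS-Photinus luciferase reporter were exposed to compound for 1 hr, then induced with copper sulfate (700 uM final) for 20 hr at ambient temperature before luminescence reading.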
* = called active by the depositor; i = inactive; ? = inconclusive; . = not tested or not shown; [ ] = another dose, or the depositor's remark. Unless noted, calls come from the whole dose curve; as a rule, active = well fitted curve in the direction sought with a large enough effect; inconclusive = small, poorly fitted or top-dose-only effect, or another doubt; inactive = no such curve, though single readings can be large; an effect the other way counts as inactive or inconclusive. % is set by controls: 0 for no effect and ±100 for the full control effect.

SMILES | DT40 TDP1 CPT | DT40 TDP1 no CPT | Gal4-VP16 FLuc | IL1B secr inh | ELG1 repair inh | RORg inh
O=C(/C=C/c1ccccc1[N+](=O)[O-])Oc1ccccc1 | . | . | -6% | . | 8% | -7%
Cc1ccc(-c2nnn3c2nc(Cl)c2ccccc23)cc1 | 2.9µM* | 4.6µM* | -14% | -75* | ? | 15%
CCn1c(=O)c(-c2ccccc2)c(O)c2ccccc21 | 14% | 0% | -5% | 11 | 10% | 14%
CCOc1ccc(/C=C2\SC(=O)N(CCNC(=O)C3COc4ccccc4O3)C2=O)cc1OC (stereo not drawn) | 12µM* | 9.2µM* | -4% | -53* | ? | ?
CC(C)NC(=O)c1cnc2sc(N3CCCCCC3)nn2c1=O | -4% | -20% | . | . | . | .
CCCC(=O)N(c1ccc2oc(=O)sc2c1)S(=O)(=O)c1ccccc1 | ? | 21µM* | ? | -5 | -2% | ?
CC1=C(C(=O)N2CCOCC2)CC(CC(=O)NC2CCCCC2)C(=O)N1Cc1ccc(F)cc1 (stereo not drawn) | -6% | -6% | . | 20 | . | .
COc1ccc(CNC(=O)CSc2ncc3c(n2)-c2ccc(Cl)cc2N(Cc2ccc(F)cc2)S3(=O)=O)cc1OC | 12µM* | 12µM* | . | . | . | .
COc1ccc(/C=C(\NC(=O)c2ccco2)C(=O)NCc2ccco2)cc1 | -10% | ? | 9% | -6 | 23% | -5%
COc1ncnc2c1ncn2CCCN1CCN(Cc2ccc(C)cc2)CC1 | 9% | -8% | . | 38 | . | .
CSCc1c(C(=O)N2CCCc3ccccc32)oc2ccccc12 | 15µM* | ? | . | -1 | -10% | .
CSc1cccc(NC(=S)Nc2ccc(F)cc2)c1 | 23µM* | ? | ? | -2 | 18% | ?
CC(C)(C)OC(=O)N[C@@H](CC(=O)OCc1ccccc1)C(=O)O | ? | ? | -8% | -2 | -4% | 0%
COc1ccc(C2CC(=O)c3c(O)cc(O)cc3O2)c(CC=C(C)C)c1OC (stereo not drawn) | 23µM* | ? | . | 10 | . | .
CCn1c(=N)n(CC(O)c2ccccc2)c2ccccc21 (stereo not drawn) | -9% | -28% | -24% | -5 | . | ?
Cc1ccccc1C(=O)Nc1nnc2n1CCS2 | -2% | 5% | . | . | . | .
CCc1ccc(-c2ccc3nnc(SCC(=O)Nc4cccc(C(C)=O)c4)n3n2)cc1 | -21% | ? | . | . | . | .
Cc1cccc(-n2cnc3cc(C(=O)N4CCc5ccccc54)ccc32)c1 | -13% | ? | ? | -77* | 9% | 18%
CC1(C)Cc2c(cnn2-c2ccc(F)cc2)C(NC(=O)c2ccco2)C1 (stereo not drawn) | -10% | -26% | -8% | 14 | 10% | 1%
COc1ccccc1/C=C/C=N/n1c(-c2ccc(Cl)cc2)n[nH]c1=S | ? | 16µM* | -10% | 12 | ? | -28%
O=C(N/N=C/C=C/c1ccco1)/C(=C/c1ccccc1)NC(=O)c1ccccc1 | ? | ? | ? | -12 | 1% | 13µM*
CCOc1ccc(S(=O)(=O)N2CCCC(C(=O)NCc3cccnc3)C2)cc1Cl (stereo not drawn) | ? | ? | -10% | -2 | -29% | 28%
Cc1nc([N+](=O)[O-])c(Br)n1CC(=O)c1ccc2ccccc2c1 | 21µM* | 21µM* | ? | -120* | ? | 14µM*
Cc1cc(C(C)(C)C)oc1C(=O)N(CC(=O)NC1CCCC1)Cc1ccccc1Cl | 13µM* | 13µM* | ? | ? | -23% | -34%
Cc1ccc(CNc2nc(NCC3CC3)nc3ccsc23)c(C)c1 | 9.2µM* | 10µM* | . | -19 | . | .
SMILES | DT40 TDP1 CPT | DT40 TDP1 no CPT | Gal4-VP16 FLuc | IL1B secr inh | ELG1 repair inh | RORg inh
CCOc1ccccc1C(=O)NCC(=O)N(C)CC(=O)Nc1ccc(N2CCOCC2)cc1 | 0% | 1% | . | -1 | . | .
CC(=O)c1ccc(NC(=O)c2nc(-c3ccccc3)n(-c3ccccc3Cl)n2)cc1 | 26µM* | 18µM* | . | . | . | .
CC(C)CN(C(=O)COC(=O)c1c2c(nc3ccccc13)CCC2)c1c(N)n(Cc2ccccc2)c(=O)[nH]c1=O | ? | ? | 0% | -51* | ? | 32%
COc1cc(C2c3cc4c(cc3OC(NNC(N)=O)C2C)OCO4)cc(OC)c1OC (stereo not drawn) | 1.3µM* | 1.3µM* | . | -66* | . | .
O=C(COC(=O)/C=C/c1cccc([N+](=O)[O-])c1)Nc1cccnc1Cl | 2% | -23% | . | 3 | -3% | .
Cc1ccc(Cn2c(C(=O)O)c(CNCCc3cccs3)c3ccc(C)cc32)cc1 | ? | -21% | . | . | . | .
CCCNC(=O)C1(C)CCCN(Cc2ccccc2-c2ccccc2)C1 (stereo not drawn) | ? | ? | . | 23 | . | .
O=C1CC(c2ccc3ccccc3c2)NN1 (stereo not drawn) | 26µM* | ? | . | 13 | -2% | .
O=C(CCCc1nc(-c2ccco2)no1)Nc1ccccc1[N+](=O)[O-] | -4% | -21% | . | . | . | .
CCCNC(=O)OC[C@@H]1O[C@H](CCO/N=C(\C)CCN2CCCc3nc(C)c(C)cc32)C=C[C@@H]1Oc1ccc(OC)cc1 | . | . | 7%[10 µM] | . | . | -12%[10 µM]

Bioassay records from PubChem BioAssay.
